Assay results from PubChem BioAssay (Tox21).
Records with an inconclusive call do not appear. Some structures have more than one record in an assay (separate samples or runs), and their calls can disagree. Calls of active or inactive are those of the source. Unless noted, the call rests on the fitted dose curve; in most records, active means well fitted curve in the direction sought with a large enough effect in the repeat runs; inconclusive means weak or mixed curves; inactive means no such curve, though single readings can be large; an effect the other way counts as inactive or inconclusive.

Assays:
[1] = qHTS assay to identify small molecule agonists of the androgen receptor (AR) signaling pathway in the presence of an antagonist - cell viability counter screen (AID 1259379); conditions: MDA-kb2 viability, CellTiter-Fluor, 16 h; series mostly up to 92.4 µM;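 further: MDA-kb2 human breast cancer cells carrying an MMTV luciferase reporter; nearly all actives have a fitted effect of over 25% in size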
Outline: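 A CellTiter-Fluor read-out measured viability of MDA-kb2 reporter cells (MMTV promoter with AR and GR response elements). Treatment: nilutamide 3.0uM final with compounds at 15 concentrations, 16 hr, 37C, 0% CO2.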

[2] = qHTS assay to identify small molecule agonists of the estrogen receptor beta (ER-beta) signaling pathway - cell viability counter screen (AID 1259380); conditions: ER-beta-bla HEK293T viability, CellTiter-Glo luminescence, 16 h; series mostly up to 92.4 µM; further: nearly all actives have a fitted effect of over 30% in size
Outline: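 Cells used were ER-beta-UAS-bla HEK293T in medium with 2% charcoal-stripped FBS. They were treated for 16 hr at 37C. Viability came from CellTiter-Glo luminescence.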

[3] = qHTS assay to identify small molecule antagonists of the estrogen receptor beta (ER-beta) signaling pathway - cell viability counter screen (AID 1259382); conditions: ER-beta-UAS-bla HEK293T viability, CellTiter-Glo luminescence, 16 h; series mostly up to 92.4 µM; further: nearly all actives have a fitted effect of over 55% in size
Outline: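 Agonist-stimulated (1nM E2) ER-beta-UAS-bla HEK293T cells are incubated with library compounds for 16 hr at 37C. Cell viability is then assessed in the reporter-assay wells by adding CellTiter-Glo and reading luminescence after 30 min.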

[4] = molecular target: Estrogen receptor (Homo sapiens) (UniProt P03372); experiment: qHTS assay to identify small molecule agonists of the estrogen receptor alpha (ER-alpha) signaling pathway in the presence of an antagonist (AID 1259383; calls by dose curve; further: top concentration of the series differs between compounds; nearly all actives have a fitted effect of over 15% in size); conditions: VM7Luc4E2 cells, ERE-luciferase, +ICI-182,780, 22 h; series mostly up to 92.4 µM
Estrogen receptor (Homo sapiens), sequence (P03372 whole entry, looked up): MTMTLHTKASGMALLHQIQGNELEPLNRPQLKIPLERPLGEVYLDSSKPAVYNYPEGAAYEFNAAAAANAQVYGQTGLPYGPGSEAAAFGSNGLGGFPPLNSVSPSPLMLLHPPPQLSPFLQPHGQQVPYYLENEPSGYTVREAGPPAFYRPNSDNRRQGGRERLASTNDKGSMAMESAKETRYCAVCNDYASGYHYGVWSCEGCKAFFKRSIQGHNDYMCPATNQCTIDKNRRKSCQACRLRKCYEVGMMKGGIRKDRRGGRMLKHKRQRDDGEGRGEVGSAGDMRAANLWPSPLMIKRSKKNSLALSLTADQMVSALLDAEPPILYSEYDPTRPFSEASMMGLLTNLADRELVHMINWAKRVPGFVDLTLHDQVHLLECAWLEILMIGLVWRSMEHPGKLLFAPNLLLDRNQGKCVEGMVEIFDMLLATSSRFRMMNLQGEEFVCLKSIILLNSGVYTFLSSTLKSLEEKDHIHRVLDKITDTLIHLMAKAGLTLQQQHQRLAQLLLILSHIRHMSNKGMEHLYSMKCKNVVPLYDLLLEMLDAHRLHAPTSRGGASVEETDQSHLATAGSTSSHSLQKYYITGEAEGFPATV
Outline: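 Using VM7Luc4E2 cells seeded 24hr before treatment, antagonist ICI-182,780 (10.0nM final) was added, followed by compounds at 15 concentrations. Plates incubated 22hr; ONE-Glo luminescence quantified reporter activity.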

[5] = qHTS assay to identify small molecule agonists or antagonists of the thyroid stimulating hormone receptor (TSHR) signaling pathway - wild type cell line counter screen (AID 1259384; calls by dose curve); conditions: HEK293 wild type, cAMP HTRF counter-screen, stronger effect = higher value; series mostly up to 92.4 µM
Outline: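 Counter screen in untransfected Hek293: compounds (15-point titration, triplicate) plus phosphodiesterase inhibitor Ro20-1724 added after 18 h plating; 30 min RT. Intracellular cAMP via competitive d2/cryptate immunoassay, 1 h incubation.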

[6] = molecular target: Thyrotropin receptor (Homo sapiens) (UniProt P16473); experiment: qHTS assay to identify small molecule antagonists of the thyroid stimulating hormone receptor (TSHR) signaling pathway (AID 1259385; calls by dose curve; further: nearly all actives have a fitted effect of over 20% in size); conditions: TSHR-HEK293 cAMP HTRF, TSH-stimulated antagonist mode; series mostly up to 92.4 µM
Thyrotropin receptor (Homo sapiens), sequence (P16473 whole entry, looked up): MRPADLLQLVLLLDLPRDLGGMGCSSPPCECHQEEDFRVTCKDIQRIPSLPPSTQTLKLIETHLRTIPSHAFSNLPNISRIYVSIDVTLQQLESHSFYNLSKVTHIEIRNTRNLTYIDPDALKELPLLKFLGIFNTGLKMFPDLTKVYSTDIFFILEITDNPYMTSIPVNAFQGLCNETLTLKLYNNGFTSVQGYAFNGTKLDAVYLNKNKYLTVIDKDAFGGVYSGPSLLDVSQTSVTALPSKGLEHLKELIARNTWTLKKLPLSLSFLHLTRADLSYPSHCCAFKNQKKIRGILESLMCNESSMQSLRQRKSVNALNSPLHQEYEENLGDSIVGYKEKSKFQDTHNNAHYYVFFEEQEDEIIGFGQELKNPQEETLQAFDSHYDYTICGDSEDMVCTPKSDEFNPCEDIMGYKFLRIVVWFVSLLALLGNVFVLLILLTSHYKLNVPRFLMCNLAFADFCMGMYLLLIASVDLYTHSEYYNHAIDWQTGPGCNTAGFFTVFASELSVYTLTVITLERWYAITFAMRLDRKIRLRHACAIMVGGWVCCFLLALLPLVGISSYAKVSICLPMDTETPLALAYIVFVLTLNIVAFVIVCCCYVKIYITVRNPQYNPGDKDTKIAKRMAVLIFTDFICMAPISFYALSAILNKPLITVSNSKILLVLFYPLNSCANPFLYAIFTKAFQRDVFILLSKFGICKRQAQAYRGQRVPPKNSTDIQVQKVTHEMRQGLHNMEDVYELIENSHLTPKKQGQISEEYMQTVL
Outline: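 Antagonist mode: compound-treated TSHR-expressing HEK293 cells were stimulated with 1.5 ng/mL TSH (final) in presence of Ro20-1724 for 30 min at RT. HTRF cAMP detection after 1 h; each compound tested at 15 concentrations, triplicate.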

[7] = qHTS assay to identify small molecule agonists of the estrogen receptor alpha (ER-alpha) signaling pathway in the presence of an antagonist - cell viability counter screen (AID 1259386); conditions: VM7Luc4E2 viability, CellTiter-Fluor fluorescence, 22 h; series mostly up to 92.4 µM;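 further: cells exposed to compounds for 22 h at 37 °C before the viability read; nearly all actives have a fitted effect of over 30% in size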
Outline: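 ICI-182,780 at 10.0nM final accompanies the compound titration (15 concentrations, 22hr, 37C) on VM7Luc4E2 cells. The CellTiter-Fluor fluorescence readout runs in the same wells as the luciferase assay.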

[8] = qHTS assay to identify small molecule antagonists of the progesterone receptor (PR) signaling pathway - cell viability counter screen (AID 1346798); conditions: PR-UAS-bla HEK293T viability, CellTiter-Glo luminescence, 16 h; series mostly up to 92.4 µM; further: nearly all actives have a fitted effect of over 50% in size
Outline: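 PR-UAS-bla HEK293T cells in medium with 2% charcoal-stripped FBS were treated with compounds plus R5020 for 16 hr at 37C. Cell viability was then read by CellTiter-Glo luminescence after 30 min at room temperature in the same wells.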

[9] = qHTS assay to identify small molecule agonists of the progesterone receptor (PR) signaling pathway - cell viability counter screen (AID 1346799; calls by dose curve; further: nearly all actives have a fitted effect of over 45% in size); conditions: PR-UAS-bla HEK293T viability, CellTiter-Glo luminescence, 16 h; series mostly up to 92.4 µM
Outline: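 PR-UAS-bla HEK293T cells, 3,000 per well in medium with 2% charcoal-stripped FBS, were preincubated 6 hr at 37C, then exposed to compounds for 16 hr; viability was read as CellTiter-Glo luminescence after 30 min at room temperature.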

[10] = qHTS assay to identify small molecule agonists of the TGF-beta/Smad signaling pathway (AID 1346859; active means well fitted activation curve with a large enough effect in the signal ratio in the repeat runs, not every such curve was filed as active; the % refers to the signal ratio); conditions: SBE-bla HEK293T, TGF-beta/Smad beta-lactamase reporter, 5 h; series mostly up to 76.8 µM
Outline: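 HEK 293T cells stably carrying a beta-lactamase reporter driven by the Smad binding element were seeded overnight, exposed to DMSO-dissolved compounds for 5 hr at 37 C, 5% CO2, then loaded with FRET substrate for 2 hr at room temperature.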

[11] = molecular target: Thyrotropin-releasing hormone receptor (Homo sapiens) (UniProt P34981); experiment: qHTS assay to identify small molecule antagonists of the thyrotropin-releasing hormone receptor (TRHR) signaling pathway (AID 1346877; active means well fitted inhibition curve with a large enough effect in the repeat runs, not every such curve was filed as active); conditions: TRHR-HEK293, TRH-induced calcium fluorescence, antagonist mode; series mostly up to 51.3 µM
Thyrotropin-releasing hormone receptor (Homo sapiens), sequence (P34981 whole entry, looked up): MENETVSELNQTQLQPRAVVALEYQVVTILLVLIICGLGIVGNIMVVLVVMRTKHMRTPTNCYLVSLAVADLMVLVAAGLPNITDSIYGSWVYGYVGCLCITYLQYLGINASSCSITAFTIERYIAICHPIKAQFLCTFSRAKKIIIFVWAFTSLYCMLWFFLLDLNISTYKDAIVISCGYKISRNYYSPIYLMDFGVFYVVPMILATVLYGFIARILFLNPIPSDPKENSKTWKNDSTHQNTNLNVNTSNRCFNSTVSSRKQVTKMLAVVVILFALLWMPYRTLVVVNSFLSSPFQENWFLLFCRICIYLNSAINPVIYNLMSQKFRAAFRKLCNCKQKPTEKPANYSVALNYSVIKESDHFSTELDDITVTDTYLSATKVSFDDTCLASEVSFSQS
Outline: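 Screening used HEK293 cells engineered with TRHR, with a brief 5 min room-temperature compound exposure preceding addition of TRH to 1 nM. The read-out was kinetic calcium-dye fluorescence, concentration-response from 15 doses in triplicate.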

[12] = Human pregnane X receptor (PXR) small molecule agonists, qHTS cell viability counter screen (AID 1346977); conditions: PXR-Luc HepG2 viability, CellTiter-Fluor, 24 h; series mostly up to 92.4 µM; further: nearly all actives have a fitted effect of over 50% in size
Outline: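 PXR-Luc HepG2 cells in medium with 5% charcoal-stripped FBS were pre-incubated 5hr, then exposed to compounds for 24hr at 37C. Viability was read in the same wells by CellTiter-Fluor fluorescence, reagent added after 23hr with a 1hr incubation.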

[13] = molecular target: Progesterone receptor (Homo sapiens) (UniProt P06401); experiment: qHTS assay to identify small molecule agonists of the progesterone receptor (PR) signaling pathway (AID 1346784; calls by dose curve; further: nearly all actives have a fitted effect of over 30% in size; further: potency means the concentration at half of the fitted maximal effect); conditions: PR-UAS-bla HEK293T, beta-lactamase FRET ratio, 16 h; series mostly up to 92.4 µM
Progesterone receptor (Homo sapiens), sequence (P06401 whole entry, looked up): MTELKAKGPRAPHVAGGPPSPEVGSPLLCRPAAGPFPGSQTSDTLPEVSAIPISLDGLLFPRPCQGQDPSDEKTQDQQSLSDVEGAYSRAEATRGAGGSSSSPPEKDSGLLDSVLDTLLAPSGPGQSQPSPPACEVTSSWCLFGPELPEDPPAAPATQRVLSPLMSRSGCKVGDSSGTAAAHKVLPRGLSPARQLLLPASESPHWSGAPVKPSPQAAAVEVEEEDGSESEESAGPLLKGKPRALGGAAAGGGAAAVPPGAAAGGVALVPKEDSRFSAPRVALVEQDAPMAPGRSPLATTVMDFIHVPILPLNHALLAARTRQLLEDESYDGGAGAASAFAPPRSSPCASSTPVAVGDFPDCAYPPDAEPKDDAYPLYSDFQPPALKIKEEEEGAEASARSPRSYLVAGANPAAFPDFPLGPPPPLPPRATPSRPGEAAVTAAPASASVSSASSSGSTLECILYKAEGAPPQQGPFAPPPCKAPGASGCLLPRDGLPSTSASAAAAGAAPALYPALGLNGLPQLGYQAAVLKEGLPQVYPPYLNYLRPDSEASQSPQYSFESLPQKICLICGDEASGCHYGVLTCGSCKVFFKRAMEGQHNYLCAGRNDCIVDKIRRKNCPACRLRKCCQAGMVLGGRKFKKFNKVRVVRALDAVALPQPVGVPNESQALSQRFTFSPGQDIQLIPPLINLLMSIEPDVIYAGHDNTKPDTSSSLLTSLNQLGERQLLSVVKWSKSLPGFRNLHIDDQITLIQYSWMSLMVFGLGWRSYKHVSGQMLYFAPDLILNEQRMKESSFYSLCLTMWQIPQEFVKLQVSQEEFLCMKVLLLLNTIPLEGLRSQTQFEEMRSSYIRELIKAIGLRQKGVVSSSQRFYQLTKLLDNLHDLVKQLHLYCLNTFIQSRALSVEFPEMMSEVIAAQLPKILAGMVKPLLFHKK
Outline: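 PR-UAS-bla HEK 293T cells carrying a UAS-driven beta-lactamase reporter were seeded in medium with 2% charcoal-stripped FBS, preincubated 6 hr at 37C, then exposed to compounds in DMSO for 16 hr; agonism was read by LiveBLAzer B/G FRET fluorescence.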

[14] = molecular target: Progesterone receptor (Homo sapiens) (UniProt P06401); experiment: qHTS assay to identify small molecule antagonists of the progesterone receptor (PR) signaling pathway (AID 1346795; active means well fitted inhibition curve with a large enough effect in the signal ratio in the repeat runs, not every such curve was filed as active; the % refers to the signal ratio); conditions: PR-UAS-bla HEK293T, beta-lactamase FRET ratio, 16 h; series mostly up to 92.4 µM
Outline: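 PR-UAS-bla HEK293T cells carrying a UAS-driven beta-lactamase reporter were plated in medium with 2% charcoal-stripped FBS and rested 6 hr at 37C. Compounds were added with 1 nM R5020 (final) for 16 hr, then FRET substrate loaded 2 hr at room temperature.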

[15] = qHTS assay to identify small molecule antagonists of the TGF-beta/Smad signaling pathway - cell viability counter screen (AID 1346824); conditions: SBE-bla HEK293T viability, CellTiter-Glo luminescence; series mostly up to 76.8 µM; further: nearly all actives have a fitted effect of over 50% in size
Outline: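 Cytotoxicity counter-screen run in the same wells as the beta-lactamase Smad reporter read: CellTiter-Glo luminescence after 30 min at room temperature. HEK 293T SBE-bla cells had 5 hr compound exposure at 37 C with TGF-beta1 (0.25 ng/mL stock).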

[16] = qHTS assay to identify small molecule agonists of the TGF-beta/Smad signaling pathway - cell viability counter screen (AID 1346829); conditions: SBE-bla HEK293T viability, CellTiter-Glo luminescence, 5 h; series mostly up to 76.8 µM; further: top concentration of the series differs between compounds; nearly all actives have a fitted effect of over 45% in size
Outline: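 Cytotoxicity counter screen: CellTiter-Glo luminescence (30 min, room temperature) measured in the SBE-bla HEK 293T reporter wells after 5 hr compound treatment at 37 C and the 2 hr substrate step.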

[17] = molecular target: Thyrotropin-releasing hormone receptor (Homo sapiens) (UniProt P34981); experiment: qHTS assay to identify small molecule agonists of the thyrotropin-releasing hormone receptor (TRHR) signaling pathway (AID 1346891; calls by dose curve); conditions: TRHR-HEK293 calcium fluorescence, agonist mode; series mostly up to 57.6 µM
Outline: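 TRHR-expressing HEK293 cells were plated 18 h at 37 °C/5% CO2, loaded with calcium dye 2 h at 37 °C, then given compound in DMSO; fluorescence was read kinetically for 3 min at 1 s intervals.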

[18] = molecular target: Estrogen receptor beta (Homo sapiens) (UniProt Q92731); experiment: qHTS assay to identify small molecule antagonists of the estrogen receptor beta (ER-beta) signaling pathway (AID 1259378; active means well fitted inhibition curve with a large enough effect in the signal ratio in the repeat runs, not every such curve was filed as active; the % refers to the signal ratio); conditions: ER-beta-UAS-bla HEK293T, beta-lactamase FRET ratio, 16 h; series mostly up to 92.4 µM
Estrogen receptor beta (Homo sapiens), sequence (Q92731 whole entry, looked up): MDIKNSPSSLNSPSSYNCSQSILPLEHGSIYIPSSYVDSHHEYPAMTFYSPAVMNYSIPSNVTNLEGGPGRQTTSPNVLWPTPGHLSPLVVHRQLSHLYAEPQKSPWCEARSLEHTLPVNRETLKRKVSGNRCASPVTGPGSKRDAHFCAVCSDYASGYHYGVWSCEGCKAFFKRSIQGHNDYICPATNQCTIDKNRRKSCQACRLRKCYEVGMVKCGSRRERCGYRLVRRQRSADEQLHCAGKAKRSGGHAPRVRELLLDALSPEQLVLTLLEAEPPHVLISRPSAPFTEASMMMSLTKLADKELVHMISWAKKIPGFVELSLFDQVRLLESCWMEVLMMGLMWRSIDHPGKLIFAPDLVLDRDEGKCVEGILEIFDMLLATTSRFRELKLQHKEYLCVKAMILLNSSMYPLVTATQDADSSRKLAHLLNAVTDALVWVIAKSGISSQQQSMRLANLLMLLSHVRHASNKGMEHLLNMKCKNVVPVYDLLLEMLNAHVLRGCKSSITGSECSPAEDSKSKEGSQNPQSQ
Outline: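 Antagonist mode: compounds added to beta-lactamase reporter HEK293T ER-beta-UAS cells stimulated with E2 (1nM final), 16 hr at 37C. LiveBLAzer B/G FRET substrate, 2 hours room temperature, fluorescence read-out.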

Measured: Potency

ClCC1CO1 (stereo not given)
not listed: [13] | [14] | [15] | [16] | [17] | [18]
inactive: all other assays above

CCOC(=O)CC(SP(=S)(OC)OC)C(=O)OCC (stereo not given)
1.37 µM (active) and inactive: [13]
not listed: [18]
inactive: all other assays above

ClCOCCl
not listed: [5] | [11] | [13] | [17]
inactive: all other assays above

NCC1(CC(=O)O)CCCCC1
not listed: [4] | [18]
inactive: all other assays above

CCN[C@@H](C)Cc1cccc(C(F)(F)F)c1
not listed: [9] | [13] | [14] | [18]
inactive: all other assays above

CCCCCCCC(=O)Cl
not listed: [12] | [15] | [18]
inactive: all other assays above

CN(C)C1CCCCC1
not listed: [5] | [6] | [10] | [17] | [18]
inactive: all other assays above

O=CCCl
not listed: [2] | [13] | [15]
inactive: all other assays above

CCOP(=S)(OCC)SCCl
not listed: [10] | [11] | [18]
inactive: all other assays above

CCCC[N+](=O)[O-]
not listed: [5] | [10] | [12] | [18]
inactive: all other assays above
